# Results published in ChEMBL document CHEMBL3433997, “St. Jude Leishmania screening dataset” (2016).
# Key:
# Assay type in all cases: functional
# [1] = target: Solute carrier family 2, facilitated glucose transporter member 1 (Homo sapiens) (UniProt P11166); experiment: ST_JUDE_LEISH: Cytotoxicity at 2uM final concentration against transgenic Leishmania Mexicana promastigotes LmGLUT1 that are glucose transport deficient and complemented with the human glucose transporter GLUT1. Activity is measured by DNA content using SYBR green in vitro
# [2] = target: Hexose transporter 1 (Plasmodium falciparum) (UniProt O97467); experiment: ST_JUDE_LEISH: Cytotoxicity at 2uM final concentration against transgenic Leishmania Mexicana promastigotes LmPfHT that are glucose transport deficient and complemented with the Plasmodium falciparum hexose transporter. Activity is measured by DNA content using SYBR green in vitro
# [3] = target: Glucose transporter (Leishmania mexicana) (UniProt O61059); experiment: ST_JUDE_LEISH: Cytotoxicity at 2uM final concentration against transgenic Leishmania Mexicana promastigotes LmGT2 that are glucose transport deficient and complemented with the L. Mexicana glucose transporter 2. Activity is measured by DNA content using SYBR green in vitro
# Solute carrier family 2, facilitated glucose transporter member 1 (Homo sapiens), sequence (P11166 whole entry): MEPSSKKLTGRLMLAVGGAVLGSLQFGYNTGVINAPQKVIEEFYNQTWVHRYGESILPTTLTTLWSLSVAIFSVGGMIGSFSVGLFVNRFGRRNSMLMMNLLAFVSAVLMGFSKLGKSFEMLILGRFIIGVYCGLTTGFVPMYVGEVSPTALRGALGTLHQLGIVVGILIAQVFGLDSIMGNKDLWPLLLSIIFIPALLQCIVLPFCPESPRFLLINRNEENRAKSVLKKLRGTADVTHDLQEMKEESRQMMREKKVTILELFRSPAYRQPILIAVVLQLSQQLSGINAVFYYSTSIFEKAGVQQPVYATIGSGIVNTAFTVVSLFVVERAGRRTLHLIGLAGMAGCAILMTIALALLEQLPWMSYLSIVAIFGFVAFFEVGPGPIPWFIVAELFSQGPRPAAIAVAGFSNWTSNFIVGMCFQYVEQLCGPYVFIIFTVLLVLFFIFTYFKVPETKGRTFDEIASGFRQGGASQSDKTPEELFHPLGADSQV
SMILES,inhibition [1] [%],inhibition [2] [%],inhibition [3] [%]
Cc1ccc(C)c2sc(N3CCN(C(=O)c4ccc([N+](=O)[O-])o4)CC3)nc12,28.7,38.4,7.78
Cc1cccc(CN2CCC(C(=O)Nc3ccc(-c4nc5ccccc5[nH]4)cc3)CC2)n1,2.6,2.69,3.71
CN1CCc2cc(NS(=O)(=O)c3ccc(-c4ccc(Cl)cc4)cc3)c(OCCCN3CCCCC3)cc2CC1,1.09,-0.92,0.92
CCCCCCC(N)c1ccc(OCCCOc2ccc(C(N)CCCCCC)cc2)cc1 (stereo not given),107,106,109
COc1ccc(CC(=O)Nc2ccc(Nc3nc(C)cc(N(C)C)n3)cc2)cc1,10.3,17.7,1.53
COc1cccc2cc(C(=O)N[C@@H](CC(C)C)C(=O)N[C@H](C=NNC(=O)OC(C)(C)C)Cc3ccccc3)oc12,7.26,6.28,4.09
CCCCCCCN1CC[C@@H](CCCc2ccnc3ccc(OCCN4CCOCC4)cc23)[C@@H](CC)C1,10.6,7.56,9.34
CCCCN(CCCC)CCCN(CCCN(CCCC)CCCC)c1cc(C)nc(Nc2ccc(Cl)cc2)n1,-0.03,0.22,0.44
Cc1cccc2c(CON3C(N)=NC(N)=NC3(C)C)cccc12,0.73,1.67,1.51
COc1ccc2nccc([C@@H](O)CN3CCC(NCc4cnc5c(c4)NC(=O)CS5)CC3)c2c1,2.7,4.54,1.2
COc1ccc2ncc(Cl)c([C@H](O)CN3CCC(NCc4cc5c(cn4)OCCO5)CC3)c2c1,11,7.96,6.66
CC(C)(C)OC(=O)NCc1ccc(Nc2nnc(-c3ccc(OCC(=O)NC[C@@H]4CC[C@H]5C[C@@H]4C5(C)C)c([N+](=O)[O-])c3)o2)cc1,2.01,2.91,0.68
COC(=O)c1cccc(CNCc2cccc(-c3cccc(-c4nc5ccccc5[nH]4)c3)c2)c1,1.94,3.05,2.93
Nc1c(C(=O)NCCCCN2CCN(c3nsc4ccccc34)CC2)sc2ccccc12,5.13,4.14,2.39
COc1ccc(F)cc1-c1ccc(C(=O)N2CCCN(c3ccc(C(F)(F)F)cn3)CC2)cc1,2.4,1.75,4.03
c1cc(COc2ccc(C3=NCCN3)cc2)nc(COc2ccc(C3=NCCN3)cc2)c1,4.95,5.66,-0.59
CC(=O)c1ccc(N2C(=O)C3C(Cc4ccc(OC(C)(C)C)cc4)NC4(C(=O)N(Cc5ccc(C(C)(C)C)cc5)c5ccccc54)C3C2=O)cc1 (stereo not given),7.13,4.25,2.13
N#Cc1cncc(-c2nc3c(N4CCCC(N)C4)cccc3n2CCNCc2ccccc2)c1 (stereo not given),6.64,5.11,8.87
CC(CN1CCN(C)CC1)C(=O)Nc1ccc(-c2csc(-c3nc4ccccc4[nH]3)c2)cc1 (stereo not given),4.03,5.18,5.51
CC1(C)NC(N)=NC(=N)N1OCc1nc(N)nc(Nc2ccccc2)n1,5.43,5.4,5.9
CC1(C)N=C(N)N=C(N)N1c1ccc(Oc2ccc(Cl)cc2)c(Cl)c1,0.34,-1.08,2.05
CCCCN(CCCC)Cc1cc(Nc2ccnc3cc(Cl)ccc23)ccc1O,4.85,8.01,4.18
COc1ccc(C2N=C(N)N=C(N)N2OCc2ccccc2)cc1OC (stereo not given),0.67,2.45,2.49
COc1ccc(CNCc2ccc(-c3cccc(-c4nc5ccccc5[nH]4)c3)cc2)cc1,5.98,6.56,2.14

SMILES,inhibition [1] [%],inhibition [2] [%],inhibition [3] [%]
O=C(CC(=O)C(F)(F)F)c1ccc2c(c1)OCO2,1.45,1.74,2.14
COc1cccc(C(=O)NCCOc2ccccc2)c1Oc1ccccc1,5.14,5.7,5.15
N#Cc1ccc(NC(=O)N2CCCN(CCCCCNC(=O)/C=C/c3ccc(Cl)c(Cl)c3)CC2)cc1,1.89,1.77,5.16
N#Cc1cccc(C(=O)NC2CCN(c3ccnc(Nc4ccc(F)cc4)n3)C2)c1 (stereo not given),2.56,2.47,0.63
CN1CCN(c2nsc3ccc(-c4ccc(NC(=O)Nc5ccccc5)cc4)cc23)CC1,2.28,0.56,0.99
Cc1onc(-c2ccccc2Cl)c1C(=O)Nc1cc(Cl)c(Cl)cc1Cl,3.43,5.64,4.95
CCc1cn(C)c2c(N3CCCC3=O)cc(C(=O)N[C@@H](Cc3ccccc3)[C@H](O)CNCc3cccc(OC)c3)cc12,2.48,2.2,2.88
COc1ccc(-c2cc(C(F)(F)F)n3ncc(C(=O)Nc4cc(C)ccc4O)c3n2)cc1OC,4.34,2.45,0.56
c1ccc(CNCc2cccc(-c3csc(-c4nc5ccccc5[nH]4)c3)c2)cc1,4.56,5.03,3.11
O=C(NC1CCC(N2CCN(c3cccc(C(F)(F)F)c3)CC2)CC1)c1cc2ccccc2[nH]1 (stereo not given),8.24,6.44,5.57
O=C(NCc1cccc(Cl)c1)c1ccc(CNC2CCN(Cc3ccccc3)CC2)cc1,-1.21,-0.25,2.18
O=C(Nc1cccc(-c2cccc(-c3nc4ccccc4[nH]3)c2)c1)c1csnn1,5.15,5.92,1.92
O=C(Nc1cccc(C(F)(F)F)c1)NC1CCN(c2ccnc3cc(Cl)ccc23)C1 (stereo not given),-0.97,-2.13,0.93
c1ccc(Oc2ccc(Nc3ccnc4cc(-c5cccc(CNCCN6CCOCC6)c5)ccc34)cc2)cc1,-0.34,-0.08,1.68
Cc1ccc2cc(C3NC(=O)c4ccccc4N3)c(Cl)nc2c1 (stereo not given),18.9,16.3,14.9
CC1(C)NC(N)=NC(=N)N1OCOc1cc(Cl)c(Cl)cc1Cl,-2.15,0.84,6.16
Fc1ccc2c(NN=CC=Cc3ccccc3)ccnc2c1,12.7,9.84,11.3
CN(C)CCCOc1cccc(NC(=O)Nc2ccc(-c3ccccc3)cc2)c1,-1.01,-1.23,-3.41
O=C(/C=C/c1ccc(Cl)c(Cl)c1)NCCCCCN1CCCN(C(=O)Nc2cc(Cl)cc(Cl)c2)CC1,3.31,3.85,6.4
CNC(=O)c1cncc(/C=C/c2ccccc2S(N)(=O)=O)c1,-0.22,4.59,-0.59
O=c1[nH]ccc2nc(N[C@@H]3CCCNC3)nc(Nc3ccc(S(=O)(=O)N4CCOCC4)cc3)c12,0.92,2.1,-0.68
O=c1cc(NCCCNC2CCCc3c2cc(Cl)c(Cl)c3Cl)[nH]c2ccccc12 (stereo not given),-3.43,1.1,0.08
CC(NC(=O)c1ccc(O)c(-c2ccc(Cl)c(Cl)c2)c1)C(=O)NCCN1CCCCC1 (stereo not given),-0.39,1.71,0.47
CC(C)(C)c1ccc(S(=O)(=O)Nc2cc(Cl)ccc2Cn2ccc(N3CCNCC3)nc2=O)cc1,-1.22,-3.39,-1.02

SMILES,inhibition [1] [%],inhibition [2] [%],inhibition [3] [%]
COc1nc2c(CCN3CCC(NCc4ccc5c(n4)NC(=O)CO5)CC3)c(Cl)cnc2cc1F,7.62,8.51,7.05
Nc1nc(N)c2c(ccc3nn(Cc4cccnc4)cc32)n1,5.81,5.44,4.81
C=CCNC(CCCCC)c1ccc(OCCOc2ccc(C(CCCCC)NCC=C)cc2)cc1 (stereo not given),0.79,11.9,3.03
CN1CCC(N2CCN(Cc3ccc(-c4cccc(-c5nc6cc(F)ccc6[nH]5)c4)cc3)CC2)CC1,2.39,2.13,2.94
O=C(/C=C/c1ccc(F)c(Br)c1)NCCCCCN1CCC(c2c[nH]c3ccccc23)CC1,1.88,0.52,-1.08
CCOc1ccc(C(C)NC(=O)c2cc(Cl)ccc2OC)cc1OCC (stereo not given),-0.81,0.16,-2.78
O=C(NCCc1ccc(Cl)c(Cl)c1)[C@@H]1CCCN1C(=O)c1ccc(O)c(-c2ccc(Cl)c(Cl)c2)c1,-1.56,-0.69,-1.51
Cc1cccc(Nc2nc3nonc3nc2Nc2cccc(Cl)c2Cl)c1C,9.75,7.64,7.5
CN1CCN(CCCN(Cc2ccc(-c3cccc(CNCc4ccc5c(c4)OCO5)c3)cc2)C(=O)CCC2CCCC2)CC1,2.35,2.56,-0.03
COc1ccc(CCNc2nc(NCc3ccccc3)c3cc(OC)c(OC)cc3n2)cc1OC,5.66,8.24,0.26
CC(C)(C)c1ccc(-c2csc(NC(=O)CC(c3ccccc3)c3ccccc3)n2)cc1,1.4,1.95,2.07
Cc1cccc(C(=O)Nc2ccnc(N(C)CCCN(C)Cc3cccc(O)c3)c2)c1,-1.6,1.08,-0.23
CC(C)C[C@H](NC(=O)c1cc2ccccc2s1)C(=O)N[C@H]1CCN(Cc2ccc(OC[C@@H]3CCCN3C)c3ccccc23)C1,3.88,5.05,2.71
CC(C)NCc1cccc(-c2ccc(NC(=O)c3cccc(C#N)c3)cc2)c1,0.25,0.74,2.32
Cc1cc(OCCCN2CCC(NS(=O)(=O)c3ccc(C(F)(F)F)cc3)CC2)c2ccccc2n1,1.59,0.36,0.63
N=C(N)c1cccc(OCCCOc2cccc(NC(=O)Nc3ccc([N+](=O)[O-])cc3)c2)c1,4.46,3.16,2.32
Cc1c(Br)cc2nc(-c3ccc(C(=O)NC4CCN(Cc5ccccc5)CC4)cc3)[nH]c2c1C,1.63,1.85,0.51
CC1=C(C(=O)Nc2cc3cn[nH]c3cc2F)C(c2cccc(NS(C)(=O)=O)c2)CC(=O)N1 (stereo not given),2.54,1.97,2.34
Nc1nc(NCC2CCC(CNS(=O)(=O)c3cccc4ccccc34)CC2)nc2ccccc12 (stereo not given),7.11,3.12,1.21
COc1ccc(-c2ccc([N+](=O)[O-])cc2C(=O)NCC(C)Oc2ccc(C(F)(F)F)cc2)cc1 (stereo not given),-0.75,-1.3,-3.99
COc1ccc2ncc(F)c(CCN3CC[C@H](NCc4cc(C#N)c5c(c4)OCCO5)[C@H](O)C3)c2c1,42.4,57.5,70.8
CC(CNCc1cn(Cc2cc(Br)cc(Br)c2)c2ccccc12)CNc1cc(=O)c2ccccc2[nH]1 (stereo not given),0.59,1.26,1.07
